# Source: the supplement of paper PMC8728848
# The sample as a whole holds a higher share of the strongest signals than the screen did.
# Columns and labels:
# Assay in all cases: glycan array binding signal (z-score within array); higher = stronger binding
# Conditions in all cases: glycan notation: IUPAC condensed, linker removed
# [1] = system: Fuc(a1-3)[Gal(b1-4)]GlcNAc(b1-4)Gal(b1-4)[Fuc(a1-3)]GlcNAc
# In short: (§1)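 Columns mapping to the same glycan were averaged after glycan names were converted to IUPAC-condensed notation. The data come from 3228 arrays in the Consortium for Functional Glycomics database, limited to those with an available protein sequence. Binding is reported as a within-array Z-score averaged across arrays of one protein sequence and across linkers.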
# Fuc(a1-4)GlcNAc = system: Fuc(a1-4)GlcNAc
# In short: as §1
# Gal(a1-3)Gal(b1-3)GlcNAc = system: Gal(a1-3)Gal(b1-3)GlcNAc
# In short: as §1
# [2] = system: Fuc(a1-3)[Gal3S(b1-4)]Glc6S
# In short: as §1
# [3] = system: Gal(a1-3)Gal(b1-3)GlcNAc(b1-2)Man(a1-3)[Gal(a1-3)Gal(b1-3)GlcNAc(b1-2)Man(a1-6)]Man(b1-4)GlcNAc(b1-4)GlcNAc
# In short: as §1
# [4] = system: Gal(a1-3)Gal(b1-3)GlcNAc(b1-3)GalNAc
# In short: as §1
# [5] = system: Fuc(a1-3)[Gal(b1-4)]GlcNAc6S
# In short: as §1
# Gal(a1-2)Gal = system: Gal(a1-2)Gal
# In short: as §1
# [6] = system: Fuc(a1-3)[Neu5Ac(a2-3)]Gal(b1-4)GlcNAc(b1-3)GalNAc
# In short: as §1
# [7] = system: Fuc(a1-3)[Gal(b1-4)]GlcNAc
# In short: as §1
# Fuc(b1-3)GlcNAc = system: Fuc(b1-3)GlcNAc
# In short: as §1
# [8] = system: Fuc(a1-3)[Gal(b1-4)]GlcNAc(b1-3)Gal(b1-4)[Fuc(a1-3)]GlcNAc(b1-3)Gal(b1-4)[Fuc(a1-3)]GlcNAc
# In short: as §1
# [9] = system: Fuc(a1-3)[Gal(b1-4)]GlcNAc(b1-6)[Gal(b1-3)GlcNAc(b1-3)]Gal(b1-4)Glc
# In short: as §1
# [10] = system: Gal(a1-3)Gal(b1-3)[Fuc(a1-4)]GlcNAc(b1-2)Man(a1-3)[Gal(a1-3)Gal(b1-3)[Fuc(a1-4)]GlcNAc(b1-2)Man(a1-6)]Man(b1-4)GlcNAc(b1-4)GlcNAc
# In short: as §1
# [11] = system: Fuc(a1-3)[Gal(b1-4)]GlcNAc(b1-3)Gal(b1-3)[Fuc(a1-4)]GlcNAc
# In short: as §1
# [12] = system: Fuc(a1-3)[Gal(b1-4)]GlcNAc(b1-3)Gal(b1-4)[Fuc(a1-3)]GlcNAc
# In short: as §1
# [13] = system: Fuc(a1-3)[Gal(b1-4)]GlcNAc(b1-6)GalNAc
# In short: as §1
# [14] = system: Fuc(a1-3)[Gal(b1-4)]GlcNAc(b1-4)Gal(b1-4)[Fuc(a1-3)]GlcNAc(b1-4)Gal(b1-4)[Fuc(a1-3)]GlcNAc
# In short: as §1
# Gal(a1-3)Gal(b1-3)Glc = system: Gal(a1-3)Gal(b1-3)Glc
# In short: as §1
# [15] = system: Gal(a1-3)Gal(b1-4)GlcNAc(b1-2)Man(a1-3)[Gal(a1-3)Gal(b1-4)GlcNAc(b1-2)Man(a1-6)]Man(b1-4)GlcNAc(b1-4)GlcNAc
# In short: as §1
# C3b (Homo sapiens), P01024, sequence (P01024 23-667): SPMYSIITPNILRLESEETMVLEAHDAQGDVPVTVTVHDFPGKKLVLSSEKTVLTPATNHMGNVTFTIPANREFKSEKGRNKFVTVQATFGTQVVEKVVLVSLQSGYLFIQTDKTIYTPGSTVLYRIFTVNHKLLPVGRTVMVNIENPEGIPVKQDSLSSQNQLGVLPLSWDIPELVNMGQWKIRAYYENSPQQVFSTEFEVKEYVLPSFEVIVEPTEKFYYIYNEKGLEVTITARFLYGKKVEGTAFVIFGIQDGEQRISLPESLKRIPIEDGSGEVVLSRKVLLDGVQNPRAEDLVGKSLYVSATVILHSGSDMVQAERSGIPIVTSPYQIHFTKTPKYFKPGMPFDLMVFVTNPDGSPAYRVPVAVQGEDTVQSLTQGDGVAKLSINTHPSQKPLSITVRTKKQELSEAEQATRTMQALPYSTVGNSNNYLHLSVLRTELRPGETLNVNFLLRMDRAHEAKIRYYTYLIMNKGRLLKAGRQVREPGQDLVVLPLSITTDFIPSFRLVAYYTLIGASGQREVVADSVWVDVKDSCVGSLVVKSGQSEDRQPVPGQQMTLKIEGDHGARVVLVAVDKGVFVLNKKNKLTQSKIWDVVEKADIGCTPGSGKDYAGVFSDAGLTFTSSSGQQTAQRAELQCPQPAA
# Avaren (Actinomycete K97), sequence (chain, as listed by the source): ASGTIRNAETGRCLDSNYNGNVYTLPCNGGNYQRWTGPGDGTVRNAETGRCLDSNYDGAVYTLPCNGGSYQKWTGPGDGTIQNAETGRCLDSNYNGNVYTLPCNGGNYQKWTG
# Aggrecan (Rattus norvegicus), NP_071526, sequence (chain, as listed by the source): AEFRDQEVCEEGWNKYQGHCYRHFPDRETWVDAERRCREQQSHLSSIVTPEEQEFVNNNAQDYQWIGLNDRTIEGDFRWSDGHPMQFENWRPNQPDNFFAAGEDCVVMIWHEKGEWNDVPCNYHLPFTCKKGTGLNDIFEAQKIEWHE
# PILRb (Mus musculus), Q2YSF2, sequence (Q2YSF2 entry or part of it): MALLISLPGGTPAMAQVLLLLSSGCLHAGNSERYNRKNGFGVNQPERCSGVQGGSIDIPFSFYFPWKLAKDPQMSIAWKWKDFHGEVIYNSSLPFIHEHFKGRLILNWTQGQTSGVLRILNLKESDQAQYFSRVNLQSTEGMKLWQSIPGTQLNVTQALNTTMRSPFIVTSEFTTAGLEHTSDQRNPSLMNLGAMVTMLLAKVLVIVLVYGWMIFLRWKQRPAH
# SRLC (Mus musculus), Q8VIF6, sequence (Q8VIF6 other isoform, or with tags, fused parts or gaps): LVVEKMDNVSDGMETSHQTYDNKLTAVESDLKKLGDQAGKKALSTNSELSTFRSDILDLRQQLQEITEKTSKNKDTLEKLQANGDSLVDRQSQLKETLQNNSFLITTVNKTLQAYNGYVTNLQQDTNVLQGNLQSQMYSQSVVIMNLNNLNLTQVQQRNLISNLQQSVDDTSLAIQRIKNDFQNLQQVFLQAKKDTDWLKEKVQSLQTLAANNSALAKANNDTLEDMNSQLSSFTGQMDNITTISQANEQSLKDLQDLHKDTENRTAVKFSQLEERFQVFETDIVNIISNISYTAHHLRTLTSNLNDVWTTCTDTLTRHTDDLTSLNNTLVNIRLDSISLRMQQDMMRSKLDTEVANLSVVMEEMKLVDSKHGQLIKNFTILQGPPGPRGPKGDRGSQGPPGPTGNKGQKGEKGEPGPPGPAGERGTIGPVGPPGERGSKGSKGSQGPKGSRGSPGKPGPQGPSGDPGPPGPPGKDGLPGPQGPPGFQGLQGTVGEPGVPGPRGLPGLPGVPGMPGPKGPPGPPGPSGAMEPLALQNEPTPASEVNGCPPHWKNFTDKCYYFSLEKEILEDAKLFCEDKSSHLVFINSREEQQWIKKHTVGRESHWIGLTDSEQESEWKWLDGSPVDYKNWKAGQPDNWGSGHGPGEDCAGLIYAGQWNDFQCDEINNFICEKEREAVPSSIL
# CHT (Homo sapiens), sequence (chain, as listed by the source): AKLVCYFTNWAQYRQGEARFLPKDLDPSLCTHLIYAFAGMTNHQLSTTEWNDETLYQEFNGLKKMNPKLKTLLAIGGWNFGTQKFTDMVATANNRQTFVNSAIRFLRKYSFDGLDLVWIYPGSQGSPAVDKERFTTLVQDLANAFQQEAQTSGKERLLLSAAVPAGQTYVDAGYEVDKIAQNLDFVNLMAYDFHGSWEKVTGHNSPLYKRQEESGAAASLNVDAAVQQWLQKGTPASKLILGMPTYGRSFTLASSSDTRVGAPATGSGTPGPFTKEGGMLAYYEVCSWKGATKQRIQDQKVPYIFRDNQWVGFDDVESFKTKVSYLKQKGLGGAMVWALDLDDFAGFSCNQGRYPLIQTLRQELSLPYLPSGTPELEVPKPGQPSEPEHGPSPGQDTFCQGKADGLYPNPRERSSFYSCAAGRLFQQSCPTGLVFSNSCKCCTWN
# CHI3L1 (Homo sapiens), P36222, sequence (P36222 whole entry): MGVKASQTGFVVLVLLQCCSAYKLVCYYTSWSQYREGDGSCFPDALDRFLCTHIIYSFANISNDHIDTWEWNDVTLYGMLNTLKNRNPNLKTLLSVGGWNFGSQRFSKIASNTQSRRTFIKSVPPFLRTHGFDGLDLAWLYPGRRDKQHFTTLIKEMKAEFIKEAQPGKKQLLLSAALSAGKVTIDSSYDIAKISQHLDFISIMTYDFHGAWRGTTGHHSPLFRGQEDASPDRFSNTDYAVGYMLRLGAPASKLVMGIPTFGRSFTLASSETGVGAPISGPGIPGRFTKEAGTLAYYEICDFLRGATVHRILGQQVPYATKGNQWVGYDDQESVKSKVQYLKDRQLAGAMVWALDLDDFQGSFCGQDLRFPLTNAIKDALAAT
# Regenerating Gene IV (Homo sapiens), Q9BYZ8, sequence (Q9BYZ8 whole entry, looked up): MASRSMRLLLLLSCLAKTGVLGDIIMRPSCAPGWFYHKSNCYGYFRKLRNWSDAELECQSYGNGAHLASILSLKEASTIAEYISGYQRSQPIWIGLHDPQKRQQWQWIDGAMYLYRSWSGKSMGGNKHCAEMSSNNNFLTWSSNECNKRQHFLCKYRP
# Neurocan (Homo sapiens), O14594, sequence (O14594 other isoform, or with tags, fused parts or gaps): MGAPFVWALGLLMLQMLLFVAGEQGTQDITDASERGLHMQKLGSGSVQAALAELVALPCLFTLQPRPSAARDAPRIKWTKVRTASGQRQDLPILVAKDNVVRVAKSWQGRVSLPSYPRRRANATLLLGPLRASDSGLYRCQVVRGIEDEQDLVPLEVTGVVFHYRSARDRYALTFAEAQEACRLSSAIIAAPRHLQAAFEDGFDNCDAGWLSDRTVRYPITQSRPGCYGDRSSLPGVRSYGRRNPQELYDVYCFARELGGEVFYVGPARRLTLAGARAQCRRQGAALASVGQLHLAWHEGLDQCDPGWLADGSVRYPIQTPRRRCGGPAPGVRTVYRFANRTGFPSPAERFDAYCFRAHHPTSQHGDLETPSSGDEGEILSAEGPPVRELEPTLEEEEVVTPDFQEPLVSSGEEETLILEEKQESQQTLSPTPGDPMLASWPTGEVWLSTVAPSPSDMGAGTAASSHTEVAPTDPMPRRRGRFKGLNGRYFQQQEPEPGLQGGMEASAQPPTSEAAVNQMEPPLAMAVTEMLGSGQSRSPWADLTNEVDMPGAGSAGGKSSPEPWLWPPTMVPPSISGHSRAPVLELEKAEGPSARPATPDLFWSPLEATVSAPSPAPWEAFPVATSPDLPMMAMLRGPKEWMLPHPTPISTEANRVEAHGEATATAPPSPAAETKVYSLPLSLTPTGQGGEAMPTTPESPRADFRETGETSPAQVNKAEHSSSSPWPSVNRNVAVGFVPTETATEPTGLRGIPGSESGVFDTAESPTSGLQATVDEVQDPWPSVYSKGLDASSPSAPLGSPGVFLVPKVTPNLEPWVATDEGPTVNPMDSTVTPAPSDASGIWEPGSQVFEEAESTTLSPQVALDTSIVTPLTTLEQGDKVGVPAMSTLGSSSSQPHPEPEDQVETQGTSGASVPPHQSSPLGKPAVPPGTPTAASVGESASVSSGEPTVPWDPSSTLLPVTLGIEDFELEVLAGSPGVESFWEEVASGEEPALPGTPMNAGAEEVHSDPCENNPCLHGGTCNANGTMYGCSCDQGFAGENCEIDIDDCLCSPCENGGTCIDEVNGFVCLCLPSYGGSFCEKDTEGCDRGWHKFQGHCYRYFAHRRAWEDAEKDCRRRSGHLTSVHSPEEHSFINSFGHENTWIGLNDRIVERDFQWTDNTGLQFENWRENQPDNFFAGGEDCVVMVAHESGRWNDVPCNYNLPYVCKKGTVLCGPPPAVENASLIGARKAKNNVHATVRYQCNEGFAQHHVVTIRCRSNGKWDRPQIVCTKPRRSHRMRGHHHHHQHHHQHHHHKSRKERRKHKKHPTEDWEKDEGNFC
# wLAT-1A (Homo sapiens), Q01650, sequence (Q01650 whole entry): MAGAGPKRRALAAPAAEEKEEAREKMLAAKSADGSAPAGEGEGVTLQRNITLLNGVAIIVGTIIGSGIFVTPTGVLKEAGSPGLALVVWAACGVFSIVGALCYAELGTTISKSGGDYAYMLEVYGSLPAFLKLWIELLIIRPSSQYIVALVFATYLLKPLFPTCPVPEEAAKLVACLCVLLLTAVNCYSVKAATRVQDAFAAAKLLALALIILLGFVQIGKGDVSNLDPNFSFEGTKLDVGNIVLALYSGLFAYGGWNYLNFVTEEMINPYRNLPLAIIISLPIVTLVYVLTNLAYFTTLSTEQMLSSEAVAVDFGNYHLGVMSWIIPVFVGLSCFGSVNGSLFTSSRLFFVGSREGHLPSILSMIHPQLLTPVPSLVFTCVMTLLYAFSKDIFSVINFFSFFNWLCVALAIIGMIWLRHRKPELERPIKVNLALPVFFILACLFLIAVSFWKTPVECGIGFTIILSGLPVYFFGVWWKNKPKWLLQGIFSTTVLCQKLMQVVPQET
substance,measurement,setting,value
"C3b (Homo sapiens), P01024",glycan array binding signal (z-score),[1],-0.595
same,glycan array binding signal (z-score),Fuc(a1-4)GlcNAc,3.19
same,glycan array binding signal (z-score),Gal(a1-3)Gal(b1-3)GlcNAc,1.35
"PILRb (Mus musculus), Q2YSF2",glycan array binding signal (z-score),[2],-0.626
same,glycan array binding signal (z-score),[3],6.25
same,glycan array binding signal (z-score),[4],-0.312
"wLAT-1A (Homo sapiens), Q01650",glycan array binding signal (z-score),[2],3.91
"Regenerating Gene IV (Homo sapiens), Q9BYZ8",glycan array binding signal (z-score),[5],-0.14
same,glycan array binding signal (z-score),Gal(a1-2)Gal,6.89
"Aggrecan (Rattus norvegicus), NP_071526",glycan array binding signal (z-score),[6],0.658
same,glycan array binding signal (z-score),Gal(a1-2)Gal,-0.066
same,glycan array binding signal (z-score),Gal(a1-3)Gal(b1-3)GlcNAc,-0.05
CHT (Homo sapiens),glycan array binding signal (z-score),"[7]; mutation: D138V, E140I",-0.176
same,glycan array binding signal (z-score),"Fuc(b1-3)GlcNAc; mutation: D138V, E140I",-0.132
"HARE (Homo sapiens), Q8WWQ8",glycan array binding signal (z-score),[8],0.285
"Neurocan (Homo sapiens), O14594",glycan array binding signal (z-score),[9],2.26
same,glycan array binding signal (z-score),Fuc(b1-3)GlcNAc,-0.101
MpAFP RI GFP (Marinomonas primoryensis),glycan array binding signal (z-score),[10],2.56
"CHI3L1 (Homo sapiens), P36222",glycan array binding signal (z-score),[11],-0.081
same,glycan array binding signal (z-score),Gal(a1-2)Gal,-0.025
"Siglec-8 (Homo sapiens), Q9NYZ4",glycan array binding signal (z-score),[12],-0.046
same,glycan array binding signal (z-score),[13],-0.063
same,glycan array binding signal (z-score),[5]; mutation: R125K,5.35
same,glycan array binding signal (z-score),[7]; mutation: R125K,-0.361
same,glycan array binding signal (z-score),Fuc(a1-4)GlcNAc; mutation: R125K,2.97
"SRLC (Mus musculus), Q8VIF6",glycan array binding signal (z-score),[11],4.31
same,glycan array binding signal (z-score),[14],7.13
same,glycan array binding signal (z-score),[1],4.46
same,glycan array binding signal (z-score),[7],6.98
same,glycan array binding signal (z-score),Gal(a1-3)Gal(b1-3)Glc,-0.234
Avaren (Actinomycete K97),glycan array binding signal (z-score),[13],-0.094
same,glycan array binding signal (z-score),[5],-0.109
same,glycan array binding signal (z-score),[15],-0.106
